# Experimental data taken from article PMC7862700, “An all-to-all approach to the identification of sequence-specific readers for epigenetic DNA modifications on cytosine”.
# Assays:
# Assay in all cases: DAPPL (digital affinity profiling via proximity ligation, sequencing); 10 mM Tris-HCl pH 7.5, 50 mM NaCl, 1 mM DTT, 4% glycerol, room temperature, 30 min; GST-TFs on glutathione beads, 16-mer random dsDNA library, 0.1% formaldehyde crosslink after washing; high values mean tight binding
# FLI1 = biological target: T1, FLI1 (Homo sapiens, UniProt Q01543 1-452); conditions: protein: recombinant; tags: N-terminal GST; dsDNA, one strand shown
# T1 sequence: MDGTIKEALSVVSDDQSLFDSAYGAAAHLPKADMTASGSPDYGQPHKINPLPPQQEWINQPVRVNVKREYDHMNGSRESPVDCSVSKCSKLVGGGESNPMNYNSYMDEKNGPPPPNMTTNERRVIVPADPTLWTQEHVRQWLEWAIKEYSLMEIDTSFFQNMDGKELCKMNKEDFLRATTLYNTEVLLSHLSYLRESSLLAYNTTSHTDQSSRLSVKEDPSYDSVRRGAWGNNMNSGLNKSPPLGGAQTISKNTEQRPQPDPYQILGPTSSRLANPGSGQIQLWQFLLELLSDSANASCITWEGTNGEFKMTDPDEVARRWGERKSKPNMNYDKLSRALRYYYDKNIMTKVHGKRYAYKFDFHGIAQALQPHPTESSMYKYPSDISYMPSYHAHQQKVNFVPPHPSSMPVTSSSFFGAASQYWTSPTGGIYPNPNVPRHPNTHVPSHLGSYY
# In short: (§1)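 The binding signal reported is, for every hexamer, its read frequency for a factor over its read frequency for the tag-only sample. Reads came from pools of yeast-expressed, GST-fused human transcription factors on glutathione beads, barcoded with DNA and mixed with that sample, which were incubated with 200 nmole of a random double-stranded 16-mer DNA library in Tris/NaCl/DTT/glycerol buffer at room temperature for 30 min. After washing, the pools were crosslinked with 0.1% formaldehyde, proximity-ligated with BsaI/T4 ligase for 1 h at 37 °C, PCR-amplified and sequenced on an Illumina NextSeq500.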
# ELK1 = biological target: T2, ELK1 (Homo sapiens, UniProt P19419 1-428); conditions: protein: recombinant; tags: N-terminal GST; dsDNA, one strand shown
# T2 sequence: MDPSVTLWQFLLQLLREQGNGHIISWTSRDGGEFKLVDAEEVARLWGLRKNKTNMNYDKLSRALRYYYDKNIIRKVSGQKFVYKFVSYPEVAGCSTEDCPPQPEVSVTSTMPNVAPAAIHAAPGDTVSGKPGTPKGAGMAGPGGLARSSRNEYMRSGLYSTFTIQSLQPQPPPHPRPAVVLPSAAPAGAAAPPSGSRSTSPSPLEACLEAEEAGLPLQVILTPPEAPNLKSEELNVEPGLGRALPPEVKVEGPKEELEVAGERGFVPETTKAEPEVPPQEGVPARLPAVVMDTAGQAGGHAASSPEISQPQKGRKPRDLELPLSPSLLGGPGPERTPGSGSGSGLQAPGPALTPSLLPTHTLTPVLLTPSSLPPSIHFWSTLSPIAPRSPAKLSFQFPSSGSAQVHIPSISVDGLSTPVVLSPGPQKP
# In short: as §1
# GABPA = biological target: T3, GABPA (Homo sapiens, UniProt Q06546 1-454); conditions: protein: recombinant; tags: N-terminal GST; dsDNA, one strand shown
# T3 sequence: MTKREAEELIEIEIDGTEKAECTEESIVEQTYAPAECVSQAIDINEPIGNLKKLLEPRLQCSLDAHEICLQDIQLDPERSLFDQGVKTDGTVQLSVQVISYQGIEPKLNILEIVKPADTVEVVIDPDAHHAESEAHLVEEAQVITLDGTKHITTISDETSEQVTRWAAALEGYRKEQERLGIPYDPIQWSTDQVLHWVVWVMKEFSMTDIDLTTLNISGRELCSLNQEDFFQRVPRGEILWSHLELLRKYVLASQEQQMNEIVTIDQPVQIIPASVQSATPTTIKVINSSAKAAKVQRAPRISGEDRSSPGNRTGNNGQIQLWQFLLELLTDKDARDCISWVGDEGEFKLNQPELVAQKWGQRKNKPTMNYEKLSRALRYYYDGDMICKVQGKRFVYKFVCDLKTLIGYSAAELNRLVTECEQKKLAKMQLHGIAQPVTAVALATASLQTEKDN
# In short: as §1
# ERG = biological target: T4, ERG (Homo sapiens, UniProt P11308 1-479); conditions: protein: recombinant; tags: N-terminal GST; dsDNA, one strand shown
# T4 sequence: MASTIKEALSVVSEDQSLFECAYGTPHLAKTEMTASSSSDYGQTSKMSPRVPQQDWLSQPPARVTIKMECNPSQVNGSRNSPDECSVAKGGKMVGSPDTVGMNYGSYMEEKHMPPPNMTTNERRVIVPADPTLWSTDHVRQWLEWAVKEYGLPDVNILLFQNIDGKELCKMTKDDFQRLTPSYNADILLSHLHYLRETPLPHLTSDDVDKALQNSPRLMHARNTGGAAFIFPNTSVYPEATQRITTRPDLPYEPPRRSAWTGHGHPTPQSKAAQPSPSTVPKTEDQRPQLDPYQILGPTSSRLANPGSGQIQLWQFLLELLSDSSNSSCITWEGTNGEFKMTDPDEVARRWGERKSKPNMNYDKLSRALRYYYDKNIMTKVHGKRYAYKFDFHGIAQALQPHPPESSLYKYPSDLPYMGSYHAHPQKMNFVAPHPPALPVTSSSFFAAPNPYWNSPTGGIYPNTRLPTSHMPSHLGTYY
# In short: as §1
# ELF1 = ELF1 (Homo sapiens, UniProt P32519 1-619); conditions: protein: recombinant; tags: N-terminal GST; dsDNA, one strand shown
# ELF1, sequence (P32519 whole entry): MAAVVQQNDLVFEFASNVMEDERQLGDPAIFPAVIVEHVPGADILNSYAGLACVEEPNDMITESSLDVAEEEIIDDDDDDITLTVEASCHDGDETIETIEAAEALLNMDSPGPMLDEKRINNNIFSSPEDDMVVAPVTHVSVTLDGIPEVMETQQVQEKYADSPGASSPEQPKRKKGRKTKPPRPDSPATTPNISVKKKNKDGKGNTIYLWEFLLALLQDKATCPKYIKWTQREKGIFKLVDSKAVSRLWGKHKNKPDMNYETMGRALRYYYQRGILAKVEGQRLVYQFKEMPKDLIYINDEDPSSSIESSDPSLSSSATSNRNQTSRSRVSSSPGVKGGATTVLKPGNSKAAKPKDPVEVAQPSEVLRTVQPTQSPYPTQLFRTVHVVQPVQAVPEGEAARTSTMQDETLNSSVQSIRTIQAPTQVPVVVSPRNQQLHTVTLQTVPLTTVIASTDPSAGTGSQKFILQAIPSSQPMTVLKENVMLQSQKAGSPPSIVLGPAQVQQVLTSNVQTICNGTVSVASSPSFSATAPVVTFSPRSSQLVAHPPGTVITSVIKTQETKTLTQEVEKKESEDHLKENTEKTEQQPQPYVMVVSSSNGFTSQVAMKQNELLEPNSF
# In short: as §1
# EHF = biological target: T5, EHF (Homo sapiens, UniProt Q9NZC4 1-300); conditions: protein: recombinant; tags: N-terminal GST; dsDNA, one strand shown
# T5 sequence: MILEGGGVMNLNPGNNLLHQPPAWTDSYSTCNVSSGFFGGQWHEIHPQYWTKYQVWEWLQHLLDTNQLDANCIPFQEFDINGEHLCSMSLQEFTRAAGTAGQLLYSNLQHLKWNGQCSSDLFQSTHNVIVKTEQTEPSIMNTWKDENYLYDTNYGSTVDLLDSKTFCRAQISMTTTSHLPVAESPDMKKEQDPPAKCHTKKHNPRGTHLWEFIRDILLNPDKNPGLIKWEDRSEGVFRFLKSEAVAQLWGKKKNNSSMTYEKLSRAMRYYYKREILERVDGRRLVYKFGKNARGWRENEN
# In short: as §1
# SPI1 = SPI1 (Homo sapiens, UniProt P17947 1-270); conditions: protein: recombinant; tags: N-terminal GST; dsDNA, one strand shown
# In short: as §1
# SPIB = SPIB (Homo sapiens, UniProt Q01892 1-262); conditions: protein: recombinant; tags: N-terminal GST; dsDNA, one strand shown
# SPIB, sequence (Q01892 whole entry): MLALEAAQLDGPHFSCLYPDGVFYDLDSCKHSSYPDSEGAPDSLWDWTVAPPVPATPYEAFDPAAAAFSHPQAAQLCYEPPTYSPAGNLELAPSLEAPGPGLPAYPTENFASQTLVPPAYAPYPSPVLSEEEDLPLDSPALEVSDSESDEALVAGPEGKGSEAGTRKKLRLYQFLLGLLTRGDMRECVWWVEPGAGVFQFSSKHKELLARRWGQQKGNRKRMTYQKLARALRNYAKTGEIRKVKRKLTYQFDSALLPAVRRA
# In short: as §1
# ELK3 = biological target: T6, ELK3 (Homo sapiens, UniProt P41970 1-407); conditions: protein: recombinant; tags: N-terminal GST; dsDNA, one strand shown
# T6 sequence: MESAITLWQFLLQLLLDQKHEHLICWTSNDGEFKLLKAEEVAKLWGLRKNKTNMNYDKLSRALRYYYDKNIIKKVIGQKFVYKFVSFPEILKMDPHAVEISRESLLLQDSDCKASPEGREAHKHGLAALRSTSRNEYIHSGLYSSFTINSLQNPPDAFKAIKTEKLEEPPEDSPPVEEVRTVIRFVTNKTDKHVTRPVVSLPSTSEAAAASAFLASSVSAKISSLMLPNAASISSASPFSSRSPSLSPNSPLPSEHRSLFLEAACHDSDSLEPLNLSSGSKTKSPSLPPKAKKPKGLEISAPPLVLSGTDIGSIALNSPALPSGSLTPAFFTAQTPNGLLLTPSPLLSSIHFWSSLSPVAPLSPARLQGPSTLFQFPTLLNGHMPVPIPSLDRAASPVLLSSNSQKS
# In short: as §1
# FEV = biological target: T7, FEV (Homo sapiens, UniProt Q99581 1-238); conditions: protein: recombinant; tags: N-terminal GST; dsDNA, one strand shown
# T7 sequence: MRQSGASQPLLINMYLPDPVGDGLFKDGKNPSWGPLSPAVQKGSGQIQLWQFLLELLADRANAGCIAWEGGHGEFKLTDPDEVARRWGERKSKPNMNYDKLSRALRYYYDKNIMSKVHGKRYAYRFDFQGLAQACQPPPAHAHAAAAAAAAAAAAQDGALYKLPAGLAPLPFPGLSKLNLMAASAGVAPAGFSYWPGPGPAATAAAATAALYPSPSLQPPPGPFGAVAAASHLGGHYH
# In short: as §1
# ETV5 = ETV5 (Homo sapiens, UniProt P41161 1-510); conditions: protein: recombinant; tags: N-terminal GST; dsDNA, one strand shown
# ETV5, sequence (P41161 whole entry): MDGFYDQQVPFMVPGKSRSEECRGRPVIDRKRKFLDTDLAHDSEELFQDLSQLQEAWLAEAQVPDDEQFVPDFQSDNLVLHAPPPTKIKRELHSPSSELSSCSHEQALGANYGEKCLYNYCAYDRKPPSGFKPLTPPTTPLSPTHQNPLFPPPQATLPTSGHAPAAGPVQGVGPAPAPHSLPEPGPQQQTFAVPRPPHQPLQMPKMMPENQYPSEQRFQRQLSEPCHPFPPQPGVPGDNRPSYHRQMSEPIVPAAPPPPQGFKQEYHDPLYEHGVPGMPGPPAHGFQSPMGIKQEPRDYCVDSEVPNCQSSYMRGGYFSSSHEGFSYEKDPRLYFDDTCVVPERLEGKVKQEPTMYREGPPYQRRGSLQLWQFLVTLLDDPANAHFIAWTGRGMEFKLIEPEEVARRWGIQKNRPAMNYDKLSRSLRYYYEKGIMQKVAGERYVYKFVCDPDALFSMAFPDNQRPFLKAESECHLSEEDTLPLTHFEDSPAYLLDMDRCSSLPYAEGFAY
# In short: as §1
# HSF1 = HSF1 (Homo sapiens, UniProt Q00613 1-529); conditions: protein: recombinant; tags: N-terminal GST; chain copies: 3; dsDNA, one strand shown
# HSF1, sequence (Q00613 whole entry): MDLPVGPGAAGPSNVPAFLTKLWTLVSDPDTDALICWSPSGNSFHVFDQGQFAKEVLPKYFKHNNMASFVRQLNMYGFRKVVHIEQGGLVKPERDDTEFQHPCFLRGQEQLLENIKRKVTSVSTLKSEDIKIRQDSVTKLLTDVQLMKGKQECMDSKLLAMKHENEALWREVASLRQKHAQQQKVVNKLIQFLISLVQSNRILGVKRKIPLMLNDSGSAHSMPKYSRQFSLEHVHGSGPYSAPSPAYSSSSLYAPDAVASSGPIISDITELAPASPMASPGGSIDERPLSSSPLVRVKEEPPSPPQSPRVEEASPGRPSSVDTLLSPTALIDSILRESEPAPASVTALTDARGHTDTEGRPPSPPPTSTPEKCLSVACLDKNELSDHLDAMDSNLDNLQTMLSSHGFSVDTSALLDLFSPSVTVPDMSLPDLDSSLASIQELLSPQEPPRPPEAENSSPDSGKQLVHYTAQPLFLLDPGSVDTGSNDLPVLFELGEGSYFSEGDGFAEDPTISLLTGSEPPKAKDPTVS
# In short: as §1
# SPIC = biological target: T8, SPIC (Homo sapiens, UniProt Q8N5J4 1-248); conditions: protein: recombinant; tags: N-terminal GST; dsDNA, one strand shown
# T8 sequence: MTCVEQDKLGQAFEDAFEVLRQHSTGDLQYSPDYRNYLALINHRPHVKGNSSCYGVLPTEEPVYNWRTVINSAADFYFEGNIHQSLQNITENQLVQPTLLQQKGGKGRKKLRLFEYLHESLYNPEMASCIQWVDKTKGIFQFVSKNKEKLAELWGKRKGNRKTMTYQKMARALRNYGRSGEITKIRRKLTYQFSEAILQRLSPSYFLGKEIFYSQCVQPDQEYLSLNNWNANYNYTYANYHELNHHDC
# In short: as §1
# ELF4 = ELF4 (Homo sapiens, UniProt Q99607 1-663); conditions: protein: recombinant; tags: N-terminal GST; dsDNA, one strand shown
# ELF4, sequence (Q99607 whole entry): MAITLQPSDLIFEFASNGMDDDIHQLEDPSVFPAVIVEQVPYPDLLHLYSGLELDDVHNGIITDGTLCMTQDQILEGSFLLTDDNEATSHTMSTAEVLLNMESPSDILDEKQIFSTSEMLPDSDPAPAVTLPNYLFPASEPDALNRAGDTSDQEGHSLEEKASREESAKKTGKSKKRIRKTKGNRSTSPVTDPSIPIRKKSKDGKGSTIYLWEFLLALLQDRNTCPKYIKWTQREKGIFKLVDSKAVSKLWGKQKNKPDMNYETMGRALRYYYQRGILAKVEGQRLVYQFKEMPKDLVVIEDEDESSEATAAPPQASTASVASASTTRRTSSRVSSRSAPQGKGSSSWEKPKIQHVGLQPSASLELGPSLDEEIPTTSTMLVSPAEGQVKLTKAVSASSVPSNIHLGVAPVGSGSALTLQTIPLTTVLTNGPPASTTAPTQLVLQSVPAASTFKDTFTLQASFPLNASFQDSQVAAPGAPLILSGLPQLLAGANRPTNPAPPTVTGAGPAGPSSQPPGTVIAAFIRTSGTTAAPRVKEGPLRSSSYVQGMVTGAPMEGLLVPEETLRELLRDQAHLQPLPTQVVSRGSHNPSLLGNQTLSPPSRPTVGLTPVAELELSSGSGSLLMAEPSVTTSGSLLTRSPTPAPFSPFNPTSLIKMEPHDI
# In short: as §1
# ELK4 = biological target: T9, ELK4 (Homo sapiens, UniProt P28324-2 1-405); conditions: protein: recombinant; tags: N-terminal GST; dsDNA, one strand shown
# T9 sequence: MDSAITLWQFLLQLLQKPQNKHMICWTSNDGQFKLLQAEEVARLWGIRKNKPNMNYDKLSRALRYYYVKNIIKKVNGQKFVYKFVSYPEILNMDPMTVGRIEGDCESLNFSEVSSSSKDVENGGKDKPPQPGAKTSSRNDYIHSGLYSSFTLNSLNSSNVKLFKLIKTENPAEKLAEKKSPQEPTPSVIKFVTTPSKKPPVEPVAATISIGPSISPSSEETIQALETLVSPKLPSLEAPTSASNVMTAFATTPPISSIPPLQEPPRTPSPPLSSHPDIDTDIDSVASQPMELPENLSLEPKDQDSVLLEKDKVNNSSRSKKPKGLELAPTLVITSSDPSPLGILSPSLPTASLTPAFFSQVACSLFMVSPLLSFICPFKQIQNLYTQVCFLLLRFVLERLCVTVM
# In short: as §1
# ETV2 = biological target: T10, ETV2 (Homo sapiens, UniProt O00321 1-342); conditions: protein: recombinant; tags: N-terminal GST; dsDNA, one strand shown
# T10 sequence: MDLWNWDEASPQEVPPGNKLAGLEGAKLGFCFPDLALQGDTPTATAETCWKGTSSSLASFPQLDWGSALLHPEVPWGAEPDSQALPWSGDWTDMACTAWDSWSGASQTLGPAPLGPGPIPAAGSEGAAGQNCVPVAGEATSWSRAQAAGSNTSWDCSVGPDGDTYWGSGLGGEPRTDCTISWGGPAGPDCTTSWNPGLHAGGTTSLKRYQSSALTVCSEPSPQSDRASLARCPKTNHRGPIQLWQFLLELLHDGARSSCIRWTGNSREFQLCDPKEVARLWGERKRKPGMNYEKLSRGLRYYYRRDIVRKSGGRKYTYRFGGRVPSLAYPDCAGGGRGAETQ
# In short: as §1
# ELF3 = biological target: T11, ELF3 (Homo sapiens, UniProt P78545 1-371); conditions: protein: recombinant; tags: N-terminal GST; dsDNA, one strand shown
# T11 sequence: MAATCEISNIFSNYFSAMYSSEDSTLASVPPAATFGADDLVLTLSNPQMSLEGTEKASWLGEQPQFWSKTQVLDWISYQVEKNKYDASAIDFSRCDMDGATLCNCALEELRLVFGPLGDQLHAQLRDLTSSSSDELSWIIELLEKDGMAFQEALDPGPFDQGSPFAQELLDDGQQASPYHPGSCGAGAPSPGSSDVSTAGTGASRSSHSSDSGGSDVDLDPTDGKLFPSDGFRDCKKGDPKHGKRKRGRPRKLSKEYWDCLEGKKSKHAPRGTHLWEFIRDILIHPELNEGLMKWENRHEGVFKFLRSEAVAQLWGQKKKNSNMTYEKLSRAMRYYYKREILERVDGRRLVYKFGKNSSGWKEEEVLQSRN
# In short: as §1
# ETV1 = ETV1 (Homo sapiens, UniProt P50549 1-477); conditions: protein: recombinant; tags: N-terminal GST; dsDNA, one strand shown
# ETV1, sequence (P50549 whole entry): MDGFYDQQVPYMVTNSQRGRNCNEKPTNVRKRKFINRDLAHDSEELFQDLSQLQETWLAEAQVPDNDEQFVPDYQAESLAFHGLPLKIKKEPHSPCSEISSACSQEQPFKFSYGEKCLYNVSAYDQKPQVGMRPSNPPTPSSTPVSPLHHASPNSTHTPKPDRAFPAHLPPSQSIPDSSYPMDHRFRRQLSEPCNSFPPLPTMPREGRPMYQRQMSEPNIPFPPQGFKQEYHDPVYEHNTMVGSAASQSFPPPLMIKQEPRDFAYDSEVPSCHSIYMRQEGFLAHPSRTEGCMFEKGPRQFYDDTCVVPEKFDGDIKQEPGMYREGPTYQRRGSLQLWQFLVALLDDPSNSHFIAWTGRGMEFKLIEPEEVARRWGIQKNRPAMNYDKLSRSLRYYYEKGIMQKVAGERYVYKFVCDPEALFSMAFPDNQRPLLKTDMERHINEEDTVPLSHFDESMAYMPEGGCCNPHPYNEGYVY
# In short: as §1
sequence,measurement,setting,value
CGATAC,binding signal,FLI1,"1.19 fold enrichment (6-mer frequency, TF over GST control)"
same,binding signal,ELK1,"1.19 fold enrichment (6-mer frequency, TF over GST control)"
same,binding signal,GABPA,"1.27 fold enrichment (6-mer frequency, TF over GST control)"
same,binding signal,ERG,"1.18 fold enrichment (6-mer frequency, TF over GST control)"
same,binding signal,ELF1,"1.19 fold enrichment (6-mer frequency, TF over GST control)"
same,binding signal,EHF,"1.2 fold enrichment (6-mer frequency, TF over GST control)"
same,binding signal,SPI1,"1.15 fold enrichment (6-mer frequency, TF over GST control)"
same,binding signal,SPIB,"1.06 fold enrichment (6-mer frequency, TF over GST control)"
same,binding signal,ELK3,"1.14 fold enrichment (6-mer frequency, TF over GST control)"
same,binding signal,FEV,"1.14 fold enrichment (6-mer frequency, TF over GST control)"
same,binding signal,ETV5,"1.13 fold enrichment (6-mer frequency, TF over GST control)"
same,binding signal,HSF1,"1.01 fold enrichment (6-mer frequency, TF over GST control)"
same,binding signal,SPIC,"1.34 fold enrichment (6-mer frequency, TF over GST control)"
same,binding signal,ELF4,"1.25 fold enrichment (6-mer frequency, TF over GST control)"
same,binding signal,ELK4,"1.15 fold enrichment (6-mer frequency, TF over GST control)"
same,binding signal,ETV2,"1.18 fold enrichment (6-mer frequency, TF over GST control)"
same,binding signal,ELF3,"1.14 fold enrichment (6-mer frequency, TF over GST control)"
same,binding signal,ETV1,"1.13 fold enrichment (6-mer frequency, TF over GST control)"
